Screening results from PubChem BioAssay.
VDR inh – vitamin D3 receptor (human) inhibition; Potency, µM, for inactives: max response, negative = inhibition, hits mostly inhibitors; VDR-SRC2-3 peptide fluorescence polarization, 2 h; P11473; 400,000 tested, 0.93% active; note: potency is the fitted concentration of half-maximal effect; % is set by controls: 0 for no effect and ±100 for the full control effect
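Fluorescence polarization assay of small-molecule disruption of VDR binding to coregulator peptide SRC2-3. Compounds and controls pin-transferred, then read after 2 h incubation at ambient room temperature.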
FEN1 inhibitor – blocks human flap endonuclease 1; 390,000 tested, 0.35% active; P39748; Potency, µM (highest dose often 114 µM), for inactives: top-dose activity change, negative = inhibition, actives largely listed as inhibitors; AID 588795; Recombinant FEN1 flap cleavage, fluorescence, 15 min; note: potency is the fitted concentration of half-maximal effect; % is set by controls: 0 for no effect and ±100 for the full control effect; nearly all actives have a fitted effect of over 65% in size
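Potency values derive from four-parameter Hill fits of normalized qHTS data. The reaction used 10 nM FEN1 preincubated 15 min at room temperature with compound, then 50 nM DNA substrate, read at 0 and 15 min.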
PLK1 PBD block – inhibitors of human PLK1 polo-box domain binding. Plk1 PBD binding of FITC phosphopeptide, fluorescence polarization. Potency, µM, for inactives: max response, negative = inhibition, usual class: inhibitors. 360,000 tested, 2.8% active; note: potency is the fitted concentration of half-maximal effect; series mostly up to about 57 µM; % is set by controls: 0 for no effect and ±100 for the full control effect; nearly all actives have a fitted effect of over 65% in size
PI5P4Ka inh – blocks human PI5P4K alpha kinase activity; P48426; PI5P4Kalpha enzyme, ADP-Glo luminescence, 60 min; active compounds read low; max response, %; 330,000 tested, 1.2% active; AID 652105; active = max response of -50% or lower; inconclusive = between -30% and -50%; inactive = -30% or higher; note: value at the top dose of about 77 µM; % is set by controls: 0 for no effect and ±100 for the full control effect
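Single end-point luminescence (ADP-Glo) quantified ADP from PI5P4Kalpha turnover; ATP 5 microM final, 1 h at RT, 0.1% CHAPS and 0.28 mM EGTA in HEPES pH 7.4.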
TCR activator – T cell receptor activation; primary human leukocytes, anti-CD3, IL-2 HTRF, 48 h; Potency, µM (series often up to 9.22 µM), for inactives: top-dose activation of IL-2 secretion, actives largely listed as activators; 330,000 tested, under 10 active; note: % of control where 0% means no effect
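Human primary leukocytes + a-CD3 beads + cpd, 48 hr; IL-2 in supernatant by HTRF (ex 320nm / em 665nm). No co-stimulatory signal supplied.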
WRN helicase inh – inhibitors of human WRN helicase; Q14191; WRN helicase unwinding, fluorescent forked duplex, kinetic; Potency, µM (titrated, usually from 114 µM), for the others: top-dose activity change, negative = inhibition, hits mostly inhibitors; 360,000 tested, 0.46% active; AID 651768; note: potency is the fitted concentration of half-maximal effect; % is set by controls: 0 for no effect and ±100 for the full control effect; nearly all actives have a fitted effect of over 55% in size
Target sequence (Q14191 whole entry, looked up): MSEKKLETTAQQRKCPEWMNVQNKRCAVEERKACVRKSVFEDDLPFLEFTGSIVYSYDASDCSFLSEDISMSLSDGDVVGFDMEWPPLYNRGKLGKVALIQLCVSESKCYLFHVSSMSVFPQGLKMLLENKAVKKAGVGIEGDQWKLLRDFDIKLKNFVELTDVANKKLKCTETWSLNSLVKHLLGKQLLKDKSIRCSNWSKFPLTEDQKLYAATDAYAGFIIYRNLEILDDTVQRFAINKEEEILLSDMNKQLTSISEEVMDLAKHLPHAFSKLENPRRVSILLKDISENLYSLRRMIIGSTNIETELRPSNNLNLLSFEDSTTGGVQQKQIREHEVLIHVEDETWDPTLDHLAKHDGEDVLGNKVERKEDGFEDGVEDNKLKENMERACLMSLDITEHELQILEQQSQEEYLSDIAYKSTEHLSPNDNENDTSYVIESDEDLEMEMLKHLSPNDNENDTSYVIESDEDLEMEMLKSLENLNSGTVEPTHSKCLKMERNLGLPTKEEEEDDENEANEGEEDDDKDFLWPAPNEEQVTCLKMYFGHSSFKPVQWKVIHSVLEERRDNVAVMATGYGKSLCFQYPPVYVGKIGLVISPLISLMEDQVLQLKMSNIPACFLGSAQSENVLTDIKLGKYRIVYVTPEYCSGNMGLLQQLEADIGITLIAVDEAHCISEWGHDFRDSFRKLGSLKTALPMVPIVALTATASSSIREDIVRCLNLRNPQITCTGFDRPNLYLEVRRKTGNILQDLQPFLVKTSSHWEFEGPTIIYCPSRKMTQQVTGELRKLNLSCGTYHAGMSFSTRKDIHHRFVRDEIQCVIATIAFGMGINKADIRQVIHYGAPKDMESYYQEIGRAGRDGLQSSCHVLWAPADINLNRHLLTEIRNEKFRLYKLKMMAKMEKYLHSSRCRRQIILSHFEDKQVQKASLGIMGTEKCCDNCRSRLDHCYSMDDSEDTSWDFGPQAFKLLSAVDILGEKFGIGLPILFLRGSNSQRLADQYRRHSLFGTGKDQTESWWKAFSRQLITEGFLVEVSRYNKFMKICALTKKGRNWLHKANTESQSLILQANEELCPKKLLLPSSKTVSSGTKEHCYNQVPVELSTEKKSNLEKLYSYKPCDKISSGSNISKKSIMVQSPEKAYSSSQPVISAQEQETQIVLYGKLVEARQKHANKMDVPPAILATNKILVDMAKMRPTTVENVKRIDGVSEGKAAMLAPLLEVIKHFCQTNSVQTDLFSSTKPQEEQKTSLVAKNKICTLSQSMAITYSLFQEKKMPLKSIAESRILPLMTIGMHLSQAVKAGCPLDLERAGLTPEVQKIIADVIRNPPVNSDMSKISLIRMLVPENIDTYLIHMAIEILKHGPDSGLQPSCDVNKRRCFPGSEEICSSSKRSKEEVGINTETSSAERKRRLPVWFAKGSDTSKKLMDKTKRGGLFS
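WRN at 20 nM final was preincubated with compound for 15 min at room temperature; reaction started with 100 nM forked duplex oligonucleotide carrying fluorophore and quencher plus 2 mM ATP (final). Unwinding followed kinetically by red fluorescence (ex 525/em 598 nm).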
* = called active by the depositor; ? = inconclusive; . = not tested or not shown; ! = not active in a repeat; [ ] = another dose, or the depositor's remark. The list is not random: actives were taken first. Their share in the collection is about 3.7%. Unless noted, calls come from the whole dose curve; as a rule, active = well fitted curve in the direction sought with a large enough effect; inconclusive = small, poorly fitted or top-dose-only effect, or another doubt; inactive = no such curve, though single readings can be large; an effect the other way counts as inactive or inconclusive.

SMILES | VDR inh | FEN1 inhibitor | PLK1 PBD block | PI5P4Ka inh | TCR activator | WRN helicase inh
Cc1ccc(-n2c(N)c(C(=O)N3CCOCC3)sc2=S)cc1 | 89.1µM* | -3.0% | 15µM* | . | -4.9% | 9.8%
CC1(C)Cc2c(C#N)c(OCC(=O)c3ccccc3)nc(-c3ccoc3)c2CO1 | ? | -3.8% | 26.7µM* | -8.6 | -3.2% | -9.4%
COc1cc(C(C)=O)ccc1OCc1cn(CC(=O)c2ccc(O)cc2)nn1 | 89.1µM* | ? | 23.8µM* | ? | 6.9% | 2.9%
CCN(CC)c1ccc(/C=C2/SC(=O)N(C(C)C)C2=O)o1 | 31.6µM* | -26.6% | 55.4% | -2.3 | -2.0%[46.1 µM] | -20.9%
Cc1ccc(C)c(NC(=O)CCn2cnnn2)c1 | -14.7% | -14.0% | 29.9µM* | 1.1 | -4.1% | 4.3%
O=C(O)C1=CC[C@@H](c2ccc(Cl)cc2)N(S(=O)(=O)c2ccc(Cl)cc2)[C@H]1c1cccc(Cl)c1 | -6.3% | -3.1% | 29.9µM* | -5.8 | 3.0% | -17.3%
CN(C)c1ccc(/C=C/c2ccnc3c(O)cccc23)cc1 | . | -14.9% | . | . | . | .
COc1ccc(-n2c(Cc3ccccc3)nnc2SCc2ccc([N+](=O)[O-])cc2)cc1 | -9.6% | ? | 26.7µM* | -5.2 | -2.2%[46.1 µM] | -2.9%
COc1ccc2c(c1)C(=O)[C@H](O)[C@@H](c1ccc(OC)c(Br)c1)O2 | -6.8% | -10.4% | -7.1% | 2.2 | -4.6% | 9.4%
Cc1ccc(C)c(/C=N/Nc2nc3ccccc3c(=O)n2O)c1 | -19.8% | -19.0% | 23.8µM* | ? | 5.2% | -5.2%[11.6 µM]
C=CCn1c(SCC(=O)c2ccc(O)c(O)c2)nnc1-c1cccc(Cl)c1 | -23.7% | -13.6% | -20.1% | -14.7 | 8.1% | 17.8µM*
O=C(CNC(=O)c1ccco1)Nc1ccc(F)cc1 | -13.5% | 16.0% | 26.7µM* | -10.1 | -5.2% | 6.5%
CSc1ccc(CNC(=O)CCn2ccc3cc(S(=O)(=O)N4CCCC4)ccc32)cc1 | -25.3% | 4.3% | 26.7µM* | -14.9 | 11.5% | -5.9%
CCOc1cc(/C=C(\C#N)c2[nH]nc(N)c2C#N)ccc1O | -7.8% | ? | 5.0% | -65.2* | 2.0% | -30.0%
Cc1ccc(NC(=O)COC(=O)C2CC3C=CC2C3)cc1S(=O)(=O)N1CCCCC1 (centres undefined) | -21.0% | -17.1% | 21.2µM* | -10.5 | -3.6%[46.1 µM] | -4.0%
COc1cc(C(=O)Nc2ccccc2SCc2cc(=O)n3nc(C)sc3n2)cc(OC)c1OC | ? | 0.0% | 26.7µM* | -3.1 | -4.1% | -5.0%
C=C1CCN(C(CC(C)C)C(=O)NCCCc2ccccc2)S(=O)(=O)c2ccccc21 (centres undefined) | -7.2% | -2.9% | . | . | . | .
CC1=C(C(=O)Nc2ccc(C)cc2C)C(c2ccc(C(C)C)cc2)n2nc(C(F)(F)F)nc2N1 (centres undefined) | 8.2% | 14.6% | . | . | . | .
Cc1cc(NC(=O)COC(=O)CC2CCCC2)c([N+](=O)[O-])cc1C | -13.8% | -16.0% | -15.8% | -10.3 | 0.8% | 1.6%
Cc1ccc(NC(=O)c2ccc(CN3CC(=O)N4CCCCC4C3=O)cc2)cc1C (centres undefined) | 11.8% | -9.6% | . | . | . | .
Cc1ccc(C)c(NC(=O)CSc2ncc3c(n2)-c2ccc(Cl)cc2N(C)S3(=O)=O)c1 | 0.8% | 2.7% | . | . | . | .
CCOC(=O)c1csc(NC(=O)CSc2nnc(C3CC3)n2C)n1 | -18.7% | -15.8% | 26.7µM* | -15.4 | . | -3.5%
Fc1ccc(-n2c(=S)[nH]c3cccnc32)cc1 | -15.5% | 8.2% | 11.9µM* | -1.2 | . | -6.0%
COc1ccc(CNC(=O)CN(c2ccccc2)S(=O)(=O)N(C)C)cc1 | 89.1µM*! | 14.7% | -8.8% | -11.2 | -3.0% | 16.4%
CCc1ccc(NC(=O)N(Cc2cn(CC)c3ccccc23)C2CCCCC2)cc1 | 5.3% | -17.2% | . | . | . | .
CCOc1cccc(/C=N/N=C/c2cccc(OCC)c2O)c1O | -9.1% | 6.7% | -2.8% | -9.0 | -3.7% | 3.1%
Cc1cnc(C(=O)OCC(=O)c2csc(N3CCCCC3)n2)cn1 | -8.8% | -5.5% | -14.0% | -60.1* | -142.1% | ?
CCc1ccc(NC(=S)/N=C(\N)Nc2nc(C)c3cc(CC)ccc3n2)cc1 | ? | -19.6% | -0.8% | 14.7 | 1.2% | -0.2%
